Sfp PPTase inh: blocks B. subtilis Sfp PPTase activity | Q9F4F7 | Biochemical Sfp PPTase activity, qHTS | Potency, µM, actives largely listed as inhibitors | 310,000 compounds, 3.5% hits | AID 1490;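 also: the enzyme is Sfp with the accession as filed and its product quenches rhodamine fluorescence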
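Buffer: 50 mM Hepes-Na pH 7.6, 10 mM MgCl2, 0.01% Nonidet P-40, 0.01% BSA. Enzyme 15 nM, pre-exposed to compound 15 min; substrates then added and fluorescence change tracked over 30 min.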
TDP1 block: inhibitors of human tyrosyl-DNA phosphodiesterase TDP1; AID 485290; Potency, µM (doses to about 130 µM), hits mostly inhibitors; 350,000 compounds, 0.28% hits; recombinant TDP1, AlphaScreen DNA substrate cleavage; also: nearly all actives have a fitted effect of over 40% in size
Target sequence (Q9NUW8 whole entry, looked up): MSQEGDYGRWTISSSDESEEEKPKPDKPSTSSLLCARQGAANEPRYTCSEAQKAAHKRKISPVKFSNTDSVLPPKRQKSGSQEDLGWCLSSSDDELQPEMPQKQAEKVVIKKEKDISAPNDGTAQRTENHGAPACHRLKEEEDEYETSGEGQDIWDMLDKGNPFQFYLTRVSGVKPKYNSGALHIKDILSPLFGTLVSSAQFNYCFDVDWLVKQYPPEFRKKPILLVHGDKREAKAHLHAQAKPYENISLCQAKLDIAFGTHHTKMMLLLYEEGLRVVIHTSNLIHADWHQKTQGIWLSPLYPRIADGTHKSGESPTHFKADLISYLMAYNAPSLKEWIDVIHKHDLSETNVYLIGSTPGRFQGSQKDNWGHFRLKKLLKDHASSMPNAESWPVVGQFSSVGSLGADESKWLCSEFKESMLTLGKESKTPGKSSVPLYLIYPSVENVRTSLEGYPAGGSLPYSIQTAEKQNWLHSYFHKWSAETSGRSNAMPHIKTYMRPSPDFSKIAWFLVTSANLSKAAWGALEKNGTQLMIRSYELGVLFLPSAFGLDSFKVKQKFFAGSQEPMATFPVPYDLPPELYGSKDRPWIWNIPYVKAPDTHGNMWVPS
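Recombinant E. coli-expressed Tdp1 (1 nM) preincubated with compound 15 min at RT, then 5'-biotin/3'-phosphotyrosine-FITC DNA substrate (15 nM) added for 5 min. AlphaScreen beads (10 ug/ml) added, 10 min RT; tyrosine-FITC cleavage read as signal loss.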
HP1b binding inh: HP1-beta chromodomain-methylated histone interaction inhibition; P83916; 390,000 compounds, 0.56% hits; AlphaScreen HP1-beta / biotin-H3K9me3 peptide binding; Potency, µM (titrated, usually from 114 µM), usual class: inhibitors; also: nearly all actives have a fitted effect of over 70% in size
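Compound inhibition of the preformed complex between 50 nM HP1-beta and 50 nM biotinylated H3K9me3 peptide was read by AlphaScreen. Buffer was PBS pH 7.4 with 0.01% Tween-20. Incubations ran 30 min at room temperature, with 10 ug/mL donor/acceptor beads.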
BAZ2B block: BAZ2B (human) inhibition. Potency, µM (highest dose often 114 µM), usual class: inhibitors. 360,000 compounds, 4.4% hits. AlphaScreen BAZ2B-H3K14Ac peptide displacement. AID 504333; also: nearly all actives have a fitted effect of over 60% in size
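Compounds, titrated to a top concentration of 110 uM, were incubated 30 min at room temperature with preformed BAZ2B/acetyl-K14 H3 peptide complex (50 nM each). Proximity signal was measured by AlphaScreen after 20 min with beads.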
JMJD2A Tudor inh: inhibitors of human JMJD2A Tudor domain; 390,000 compounds, 4.4% hits; Potency, µM (top dose mostly 114 µM), most hits filed as inhibitors; AID 504339; O75164; AlphaScreen JMJD2A-Tudor / H3K4me3 peptide binding; also: nearly all actives have a fitted effect of over 50% in size
G9a block: G9a (human) methyltransferase inhibition. Q96KQ7. AID 504332. 350,000 compounds, 8.8% hits. Potency, µM (highest dose often 102 µM), most hits filed as inhibitors. G9a H3K9 monomethylation, AlphaScreen, 2 h; also: nearly all actives have a fitted effect of over 75% in size
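Using a bead-based AlphaScreen, monomethylated H3K9 product from 2 h room-temperature reactions (G9a 20 nM, peptide 500 nM, SAM 20 uM) was detected with 0.5 ug/mL rabbit anti-H3K9me1 antibody.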
Numbers stand for hits; [ ] = another dose, or the depositor's remark. Compounds with a hit are over-represented: about 12% of the library has one in this group of screens. Calls follow the shape of the dose curve; as a rule, active = well fitted curve in the direction sought with a large enough effect; inconclusive = small, poorly fitted or top-dose-only effect, or another doubt; inactive = no such curve, though single readings can be large; an effect the other way counts as inactive or inconclusive.

What do the screens show for `O=C(COC(=O)CCc1nc2ccccc2s1)Nc1ncc(Cl)cc1Cl`?
Sfp PPTase inh: inactive; TDP1 block: inactive; HP1b binding inh: inactive; BAZ2B block: inconclusive; JMJD2A Tudor inh: inactive; G9a block: 45µM

How did c1ccc(CNc2nc(NCc3ccccc3)c3ccccc3n2)cc1 do in these assays?
Sfp PPTase inh: 14µM; TDP1 block: inactive; HP1b binding inh: inactive; BAZ2B block: inconclusive; JMJD2A Tudor inh: inactive; G9a block: inconclusive

How did CCCCCNC(=O)C1CCC(Cn2c(=S)[nH]c3ccccc3c2=O)CC1 (stereo not drawn) do in these assays?
Sfp PPTase inh: inactive; TDP1 block: inactive; HP1b binding inh: inactive; BAZ2B block: inactive; JMJD2A Tudor inh: inactive; G9a block: inactive

What do the screens show for `Cn1c(N)c(C(=O)Nc2ccc(-c3ccccc3)cc2)sc1=S`?
Sfp PPTase inh: 3.2µM; TDP1 block: inactive; HP1b binding inh: inconclusive; BAZ2B block: 50µM; JMJD2A Tudor inh: 50µM; G9a block: 8.9µM

How did O=C1CCCCCCC1Sc1ccccc1[N+](=O)[O-] (stereo not drawn) do in these assays?
Sfp PPTase inh: inactive; TDP1 block: inactive; HP1b binding inh: inconclusive; BAZ2B block: inconclusive; JMJD2A Tudor inh: inactive[11.4 µM]; G9a block: 11µM

How did COC(=O)C1(C(=O)OC)CC2=CC(CC2=O)Cc2ccccc2[C@@H]1C[N+](=O)[O-] (stereo partly drawn) do in these assays?
Sfp PPTase inh: inactive; TDP1 block: inactive

What do the screens show for `Cc1[nH]n(-c2ccccc2)c(=O)c1/C=N\NC(=O)C1COc2ccccc2O1` (stereo not drawn)?
Sfp PPTase inh: inactive; TDP1 block: inactive; HP1b binding inh: inactive; BAZ2B block: 70.8µM; JMJD2A Tudor inh: inconclusive; G9a block: inactive

How did CCOc1cc(/C=N/n2c(COc3ccccc3)n[nH]c2=S)ccc1O do in these assays?
Sfp PPTase inh: inactive; HP1b binding inh: inactive; BAZ2B block: inactive; JMJD2A Tudor inh: inconclusive; G9a block: 4.5µM

How did O=[N+]([O-])c1cccc2c[nH]nc12 do in these assays?
Sfp PPTase inh: inactive

What do the screens show for `COC(=O)c1ccccc1NC(=O)NC1CCCCC1`?
Sfp PPTase inh: inactive; TDP1 block: inactive; HP1b binding inh: inactive; BAZ2B block: inactive; JMJD2A Tudor inh: inactive; G9a block: inactive

Results for COc1ccc2nc(Nc3sc4c(c3C(N)=O)CCCC4)sc2c1 ?
Sfp PPTase inh: 45µM; TDP1 block: inactive; HP1b binding inh: 22µM; BAZ2B block: inconclusive; JMJD2A Tudor inh: inconclusive; G9a block: 3.2µM

How did Cc1ccc(NC(=O)c2cccc3c2C(=O)N(C2CCCCC2)C3)c(Cl)c1 do in these assays?
Sfp PPTase inh: inactive; TDP1 block: inactive; HP1b binding inh: inactive; BAZ2B block: inactive; JMJD2A Tudor inh: inactive; G9a block: inactive

What do the screens show for `CCC(=O)OC1=CN(Cc2ccccc2)S(=O)(=O)c2ccccc21`?
TDP1 block: inactive; HP1b binding inh: inactive; BAZ2B block: inactive; JMJD2A Tudor inh: inactive; G9a block: inactive

Results for COc1ccc(N2CCN(C(c3ccccc3OC)c3nnnn3C3CCCC3)CC2)cc1 (stereo not drawn) ?
Sfp PPTase inh: inactive; TDP1 block: inactive; HP1b binding inh: inconclusive; BAZ2B block: 44.7µM; JMJD2A Tudor inh: 56.2µM; G9a block: 15.8µM

How did Cc1cc(C)c2c(-n3cccc3)c(C(=O)NNS(=O)(=O)c3ccc(Br)cc3)sc2n1 do in these assays?
Sfp PPTase inh: inactive; TDP1 block: inactive; HP1b binding inh: inactive; BAZ2B block: inconclusive; JMJD2A Tudor inh: 56µM; G9a block: inconclusive

Results for COc1ccc(CCNC(=O)C2(C)CCC(=O)N2Cc2ccc(F)cc2Cl)cc1OC (stereo not drawn) ?
Sfp PPTase inh: inactive; HP1b binding inh: inactive; BAZ2B block: inactive; JMJD2A Tudor inh: inactive; G9a block: inactive

Results for CCNC(=O)C1CCN(S(=O)(=O)c2ccc(F)cc2)CC1 ?
Sfp PPTase inh: inactive; TDP1 block: inactive; HP1b binding inh: inactive; BAZ2B block: inactive; JMJD2A Tudor inh: 25µM; G9a block: inactive

What do the screens show for `CCOC(=O)c1c(NC(=O)c2cc(CC)on2)sc(C)c1C`?
TDP1 block: inactive; HP1b binding inh: inconclusive; BAZ2B block: inactive; JMJD2A Tudor inh: inactive; G9a block: 7.1µM

What do the screens show for `O=C(CCc1c[nH]c2ccccc12)N1CCN(c2ccc(O)cc2)CC1`?
Sfp PPTase inh: inconclusive; TDP1 block: inactive; HP1b binding inh: inconclusive; BAZ2B block: inactive; JMJD2A Tudor inh: inactive[11.4 µM]; G9a block: 35µM

What do the screens show for `CC(=O)OC[C@@]1(O)C[C@]23CCC4c5ccoc5CC[C@@]4(C)C2CCC1C3` (stereo partly drawn)?
Sfp PPTase inh: inactive; TDP1 block: inactive

What do the screens show for `O=C(CSc1nc(NS(=O)(=O)c2ccccc2)cc(=O)[nH]1)Nc1ccc(Cl)cc1`?
Sfp PPTase inh: inactive; TDP1 block: 7.1µM; HP1b binding inh: inactive; BAZ2B block: 79µM; JMJD2A Tudor inh: inactive; G9a block: 71µM

What do the screens show for `OC(COc1ccc2c(c1)OCO2)CN1CCN(c2ccccc2)CC1` (stereo not drawn)?
Sfp PPTase inh: inconclusive; TDP1 block: inactive; HP1b binding inh: inactive; BAZ2B block: inactive; JMJD2A Tudor inh: inconclusive; G9a block: 50.1µM

What do the screens show for `O=C(NC1CCCCCC1)C1c2ccccc2C(=O)N1Cc1ccc(F)cc1` (stereo not drawn)?
TDP1 block: inactive; HP1b binding inh: inactive; BAZ2B block: inactive; JMJD2A Tudor inh: inactive; G9a block: inactive

Results for CC(C)(C)OC(=O)N1CCC(c2c(C(=O)O)cnn2-c2ccccc2Cl)CC1 ?
Sfp PPTase inh: inactive; TDP1 block: inactive; HP1b binding inh: inactive; BAZ2B block: inactive; JMJD2A Tudor inh: inactive; G9a block: inactive

Results for Cc1ccc(NC(=O)CCC(=O)NNC(=S)Nc2ccccc2)c(C)c1 ?
Sfp PPTase inh: inactive; TDP1 block: inactive; HP1b binding inh: inactive; BAZ2B block: inactive; JMJD2A Tudor inh: inactive

How did Cc1ccc(S(=O)(=O)NCC(c2ccc(N(C)C)cc2)N2CCc3ccccc32)cc1 (stereo not drawn) do in these assays?
TDP1 block: inactive; HP1b binding inh: inconclusive; BAZ2B block: 6.31µM; JMJD2A Tudor inh: 14.1µM; G9a block: 11.2µM

Results for COc1cccc(CNCCSc2nnnn2C)c1 ?
Sfp PPTase inh: inactive; TDP1 block: inactive; HP1b binding inh: inactive; BAZ2B block: inactive; JMJD2A Tudor inh: inactive; G9a block: 56µM

How did COc1ccc(C(=O)CSc2ncn[nH]2)cc1OC do in these assays?
Sfp PPTase inh: inactive; TDP1 block: inactive; HP1b binding inh: inactive; BAZ2B block: inactive; JMJD2A Tudor inh: 40µM; G9a block: inconclusive

What do the screens show for `CCCCn1c(N)c(N(C)C(=O)C2CC(=O)N(Cc3ccco3)C2)c(=O)[nH]c1=O` (stereo not drawn)?
TDP1 block: inactive; HP1b binding inh: inactive; JMJD2A Tudor inh: inactive

What do the screens show for `COc1ccc(C)cc1NC(=O)c1nn(-c2ccccc2)cc1OC`?
Sfp PPTase inh: inactive; TDP1 block: inactive; HP1b binding inh: inactive; BAZ2B block: inactive; JMJD2A Tudor inh: inactive; G9a block: inconclusive

What do the screens show for `O=C(C1CCN(C2CC(=O)N(c3ccc(F)cc3)C2=O)CC1)N1CCOCC1` (stereo not drawn)?
Sfp PPTase inh: inactive; TDP1 block: inactive; HP1b binding inh: inactive; BAZ2B block: inactive; JMJD2A Tudor inh: inconclusive; G9a block: inconclusive

How did Clc1ccc(-c2noc(-c3cccnc3N3CCN(c4ccccc4)CC3)n2)cc1 do in these assays?
TDP1 block: inactive; HP1b binding inh: inactive; BAZ2B block: inactive; JMJD2A Tudor inh: inactive; G9a block: inactive

Screens from PubChem BioAssay.
